# Data taken from the supplement of paper PMC6555819.
# Assays:
# Experiment in all cases: PBM binding z-score (relative to random genomic background probes); higher = stronger binding; sequences stand for … in GC…GCGATTGACAGCGTAGAATGAAGG
# [1] = system: FXR:RXRa (NR concentration 270 nM, RXRa partner concentration 90 nM)
# Method in brief: (§1)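 Ligand-free nuclear receptor dimers were bound for 1 h to custom Agilent 4×180K protein-binding microarrays. Detection used antibodies against each partner (one per run). Binding z-scores rest on regression-normalized fluorescence, with random background probes as the reference.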
# [2] = system: LXRa:RXRa (NR concentration 270 nM, RXRa partner concentration 90 nM)
# Method in brief: as §1
# [3] = system: LXRa homodimer (NR concentration 270 nM)
# Method in brief: as §1
# [4] = system: LXRb:RXRa (NR concentration 270 nM, RXRa partner concentration 90 nM)
# Method in brief: as §1
# [5] = system: LXRb homodimer (NR concentration 270 nM)
# Method in brief: as §1
# [6] = system: PPARa:RXRa (NR concentration 270 nM, RXRa partner concentration 90 nM)
# Method in brief: as §1
# [7] = system: PPARg:RXRa (NR concentration 180 nM, RXRa partner concentration 90 nM)
# Method in brief: as §1
# [8] = system: PPARg:RXRa 270nM:90nM, anti-RXR (NR concentration 270 nM, RXRa partner concentration 90 nM)
# Method in brief: as §1
# [9] = system: PPARg:RXRa 30nM:10nM, anti-RXR (NR concentration 30 nM, RXRa partner concentration 10 nM)
# Method in brief: as §1
# [10] = system: PPARg:RXRa 90nM:30nM, anti-RXR (NR concentration 90 nM, RXRa partner concentration 30 nM)
# Method in brief: as §1
# [11] = system: PPARg:RXRa DBDmut IVT, anti-RXR (DBD mutation: RXRa K156A/R161A, NR concentration 270 nM, RXRa partner concentration 90 nM)
# Method in brief: as §1
# [12] = system: PPARg:RXRa IVT, anti-PPARg (NR concentration 270 nM, RXRa partner concentration 90 nM)
# Method in brief: as §1
# [13] = system: PPARg DBDmut:RXRa IVT, anti-PPARg (DBD mutation: PPARg1 K132A/R137A, NR concentration 270 nM, RXRa partner concentration 90 nM)
# Method in brief: as §1
# [14] = system: PPARg DBDmut IVT, anti-PPARg (DBD mutation: PPARg1 K132A/R137A, NR concentration 270 nM)
# Method in brief: as §1
# [15] = system: PPARg homodimer (NR concentration 180 nM)
# Method in brief: as §1
# [16] = system: PXR:RXRa (NR concentration 270 nM, RXRa partner concentration 90 nM)
# Method in brief: as §1
# [17] = system: PXR homodimer (NR concentration 270 nM)
# Method in brief: as §1
# [18] = system: RARa:RXR (NR concentration 270 nM, RXRa partner concentration 90 nM)
# Method in brief: as §1
# [19] = system: RARa homodimer (NR concentration 270 nM)
# Method in brief: as §1
# [20] = system: RARb:RXRa (NR concentration 270 nM, RXRa partner concentration 90 nM)
# Method in brief: as §1
Sequence,PBM binding z-score [1],PBM binding z-score [2],PBM binding z-score [3],PBM binding z-score [4],PBM binding z-score [5],PBM binding z-score [6],PBM binding z-score [7],PBM binding z-score [8],PBM binding z-score [9],PBM binding z-score [10],PBM binding z-score [11],PBM binding z-score [12],PBM binding z-score [13],PBM binding z-score [14],PBM binding z-score [15],PBM binding z-score [16],PBM binding z-score [17],PBM binding z-score [18],PBM binding z-score [19],PBM binding z-score [20]
ACTATTAGTTGAATTAGGGCAACCGATACGACGC,0.466,-0.0406,0.224,-0.00259,0.376,1.19,1.47,1.12,0.71,1.04,2.66,3.69,1.92,1.76,1.34,-0.0416,0.205,0.264,1.47,0.87
TATGCTAGGTCAGTTGGTCAGCTAACGAGCTGCC,0.676,1.92,0.835,0.423,1.02,1.46,1.17,1.26,0.0933,0.733,1.61,2.75,1.5,0.759,0.0439,0.247,-0.553,0.47,-0.649,3.04
TATATTAGTTGATTAGGGCAACCGAAACAGCGGA,0.381,0.319,0.79,0.365,1.33,0.535,0.578,0.666,1.02,0.819,0.409,2.01,2.25,1.83,1.16,0.636,0.89,0.181,2.13,1.16
TCTTGTAGATCAATTGAGGTTAAGAAAGTGCGCT,1.19,2.94,0.265,1.56,-0.0639,1.74,-0.433,1.68,2.94,2.2,2.06,1.34,0.476,0.929,0.486,2.84,0.38,1.68,0.164,0.758
CCTTACGGGTCACTCCAGGTTAGAGCATCGGAGT,4.5,6.91,0.78,4.42,0.148,4.23,3.19,3.7,0.828,2.54,2.67,3.37,-0.182,-0.0184,1.58,4.28,0.36,3.52,0.0194,3.64
TATACAGGGTCGAAGGCCAGAGTACGAATGTCGA,1.27,1.32,-0.263,1.01,0.799,2.44,2.45,3.28,1.28,2.65,-0.348,1.5,1.05,0.465,0.74,1.01,-0.0237,1.61,-0.116,1.75
GCTGCTAGGTCAACTGATGGTCAGCTATAGCTCG,4.54,3.25,0.314,2.01,0.25,3.81,2.88,3.13,0.633,2.16,5.21,4.3,-0.479,-0.34,1.51,1.3,-0.342,2.91,0.342,4.31
AGTCAAAATTCATCTAGGTAACGTAAGATATGCT,-0.194,-0.373,-0.0496,-0.0959,-0.222,0.0588,1.19,0.183,0.359,0.0171,0.746,2.03,1.05,0.853,0.212,-0.186,0.107,0.122,0.616,0.168
GCTTACGGGTCAAAGGTTATAGCATGAATAGAAT,7.45,5.9,0.64,6.1,0.563,6.96,11.1,9.42,9.01,9.91,4.91,5.87,1.16,0.991,2.12,6.26,0.29,8.55,0.989,4.79
CCTCGGAGGACAACAGGACGTCAGAGCTGCCAGA,0.0455,-0.556,-0.533,-0.881,-0.769,-0.616,0.187,-1.2,-0.952,-1.19,-0.431,-0.589,-0.661,-1.48,-0.0308,-0.587,-0.482,-0.32,-0.489,0.92
CCTACTGGGCCAAAAAGGTCATTTATGCCGATAA,3.57,4.05,4.05,4.58,0.674,4.48,3.08,3.67,1.23,2.79,3.34,3.95,0.881,-0.177,3.37,4.67,3.36,4.88,1.02,3.7
TCGAGTAGGTTAGTCGGGGCATGCAGCCAACATA,-0.0547,0.104,-0.427,0.0747,-0.894,0.523,0.2,0.809,0.702,0.884,2.41,2.26,0.028,-1.65,-0.293,-0.00662,-0.418,0.207,-0.677,0.512
TCATATAGGTAACGGTGAAAGTCGAACGATATGA,0.511,0.386,-0.274,0.302,-0.326,1.52,1.63,2.54,3.34,2.78,4.89,4.04,1.45,1.23,-0.0318,0.0146,-0.0521,0.23,0.533,0.479
AGAATGAGGATACCAAAGATCAGGGAAACGCTTG,0.11,-0.468,-0.437,-0.336,-0.365,-0.155,0.826,0.344,0.225,0.512,0.148,0.0598,0.131,-0.145,-1.29,-0.349,-0.0472,-0.216,-0.258,-0.0511
CCTAGCAGGCCAATCTGGGTCACTGAAGGCTTGA,1.19,1.16,-0.588,0.364,-1.38,3.01,1.75,2.55,0.263,1.81,4.44,5.17,0.524,0.356,0.812,0.783,-0.752,1.67,-0.428,1.64
ATCGGAAGGTCGACGAGGTGAGTATACACCGTTT,1.65,0.953,-0.358,0.827,-0.58,2.18,1.06,0.751,-0.112,0.452,-0.35,0.996,0.22,-0.4,0.248,1.38,-0.0622,1.66,-0.26,2.51
ATCTCTAGGTTAGACTCAGTTCAGTGAAGAACGC,1,1.74,1.7,1.12,1.27,0.772,0.251,0.742,0.423,0.508,3.38,2.14,1.55,1.36,1.63,2.69,2.69,1.13,2.42,1.53
ATATGTAGGTTACATCCGGGTCATTCACGCTATG,2.44,4.66,1.9,3.31,1.26,4.8,6.27,5.48,2.76,4.79,7.63,7.57,6.55,5.07,5.81,4.01,1.48,4.11,1.52,2.41
TCATATAGGTAAATGCTCGGTGAAAGTCCGATCT,1.09,0.864,0.318,0.922,-0.121,1.33,0.611,2.36,3.97,3.11,4.09,1.97,0.975,0.65,0.847,0.631,0.54,0.843,0.605,0.474
CCTTACGGGTCACTGACAGGTTTTAGCATTTGGA,5.38,3.52,-0.116,3.31,0.045,5.09,4.18,4.36,1.27,3.04,3.46,3.56,0.228,0.218,2.26,2.98,-0.502,4.09,1.06,3.88
ACAATTAGTTGACTTAGGGCAACCGATACGACGC,0.279,0.33,0.565,0.0599,0.612,0.00256,1.03,0.396,0.353,0.139,0.0819,0.506,0.981,1.45,0.921,-0.00518,0.761,0.318,0.646,0.888
ATATGTTGGTTACATCCGGGTCATTCAGGCTATG,1.39,1.84,0.976,2.03,1.13,2.43,1.07,1.17,0.492,0.873,1.41,2.24,1.25,1.54,1.46,2.51,1.42,2.55,1.23,1.62
GCGACTGGGGCACAGCAGGTTACCATAAGGTTGG,0.178,0.265,-0.715,-0.0951,-1.1,0.996,1.75,1.45,-0.344,0.859,5.07,4.28,-0.331,-0.666,0.354,0.113,-0.29,0.435,-0.475,0.997
ATCTCTAGGTAAAGTTTAGTGAAAGATCGATAGA,0.0185,0.132,-0.104,0.124,0.703,0.485,0.873,1.36,0.722,1.25,2.35,1.77,1.78,1.51,0.509,0.187,0.339,-0.0938,1.15,0.584
TCATAGAGGTAATACAGGTGAAAGTCGGCATCTA,0.717,1.43,-0.283,0.754,-0.377,1.85,0.997,1.86,3.1,2.46,2.41,1.82,0.716,0.411,0.49,0.522,-0.0711,1.04,0.214,0.478
TAGCCTAGGGCATTGGGCCAGTATAGTACGCATC,-0.339,-0.336,-0.318,-0.673,-0.892,-0.0901,0.887,0.225,-0.369,-0.368,0.771,1.87,-0.149,-0.898,-1.01,-0.62,-0.779,-0.444,-1.17,1.08
CCGAGTAGGTAATGGGGCATTCAGGCAACGGTGA,-0.324,-0.287,-0.342,-0.153,-0.666,1.73,3.13,4.63,2.99,4.57,3.06,3.08,-0.988,-0.54,0.397,-0.417,-0.151,-0.249,-0.452,0.118
CCTACTGGGCCACAAAAGGTCATTGATTCAGTGA,3.28,5.83,5.25,4.37,0.347,4.79,4.35,4.41,1.88,3.74,5.38,5.41,0.516,0.121,2.8,5.02,1.16,4.9,0.618,3.95
